Measurements taken from PubChem BioAssay (EPA / NIEHS).
Activity calls are given as the source filed them. Rule for the calls: active = hit-call score of the fitted dose curve at least 0.9, where 1 is the maximum; inactive = score below 0.9.

Tests used:
[1] = CCTE_Shafer_MEA_acute_interburst_interval_mean: CCTE's Neural Acute Assay for Mean Interburst Interval, Shafer Lab (AID 2284016);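 note: percent change of mean interburst interval versus each well's own pre-dose baseline; curves fitted for decrease in interburst interval relative to DMSO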
Summary of the method: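 MEA recording of spontaneous network bursting in primary rat cortical cultures; mean interburst interval was compared before and after a 40-min compound exposure (0.03-40 uM) and expressed as percent change, relative to DMSO.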

[2] = CCTE_Shafer_MEA_acute_burst_percentage_mean: CCTE's Neural Acute Assay for Percentage of Spikes in a Burst, Shafer Lab (AID 2284017);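 for AC50: curve fitted for loss of signal so potency reflects decreased burst percentage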
Summary of the method: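 Compounds were tested at 0.03-40 uM on primary rat cortical neuron networks grown over microelectrodes, with at least three wells per compound. Spontaneous firing was recorded for 40 min before and 40 min after dosing, and the change in burst percentage was computed per well.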

[3] = CCTE_Shafer_MEA_acute_burst_percentage_std: CCTE's Neural Acute Assay for Standard Deviation of Burst Percentage, Shafer Lab (AID 2284018);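 note: fitted in the negative direction so actives lower burst percentage SD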
Summary of the method: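 Value is percent change from baseline in the across-electrode SD of spikes-in-bursts percentage, wells with >/= 10 active electrodes. Acute 40-min exposure to 0.03-40 uM on DIV 13 or 15 rat cortical cultures, recorded at 37 C after 40-min baseline.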

[4] = CCTE_Shafer_MEA_acute_per_network_burst_spike_number_mean: CCTE's Neural Acute Assay for Average Number of Spikes in a Network Burst, Shafer Lab (AID 2284019);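 for AC50: curve fitted for loss of signal so actives reduce spikes per network burst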
Summary of the method: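 Percent change from baseline in mean spikes per network burst, spikes detected at 8x rms noise. Each compound at 0.03-40 uM in at least three wells of rat cortical cultures, recorded 40 min before and 40 min during exposure.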

[5] = CCTE_Shafer_MEA_acute_per_network_burst_spike_number_std: CCTE's Neural Acute Assay for Standard Deviation of Number of Spikes in a Network Burst, Shafer Lab (AID 2284020);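 note: fitted for decrease in spike-number SD versus DMSO so actives lower it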
Summary of the method: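 Endpoint: percent change from 40 min baseline in standard deviation of spikes per network burst, after 40 min compound exposure (0.03-40 uM, 37 C). Cortical rat neurons on MEA at DIV 13 or 15; spikes detected at 8x rms noise, 300-5000 Hz band-pass.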

[6] = CCTE_Shafer_MEA_acute_per_network_burst_electrodes_number_mean: CCTE's Neural Acute Assay for Mean Number of Electrodes in a Network Burst, Shafer Lab (AID 2284021);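 note: curves fitted for decreases only so hits reduce electrodes per burst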
Summary of the method: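 Percent change from baseline in average electrode count per network burst, rat cortical cultures on 48-well MEAs; 40-min recordings each side of exposure, DIV 13 or 15; threshold 8x rms noise; DMSO as negative control.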

[7] = CCTE_Shafer_MEA_acute_network_burst_percentage: CCTE's Neural Acute Assay for Percentage of Network Bursts, Shafer Lab (AID 2284022);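 note: curves fitted for loss so actives lower network burst percentage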
Summary of the method: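 On DIV 13 or 15, at least three wells of rat cortical neurons per compound are dosed at 0.03-40 uM. Spontaneous firing is detected at 8x rms noise for 40 min before and after dosing at 37 C. The percent change in network-burst spike share is reported.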

[8] = CCTE_Shafer_MEA_acute_cross_correlation_area: CCTE's Neural Acute Assay for Area of Cross Correlation, Shafer Lab (AID 2284024);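 note: area under pooled inter-electrode spike cross-correlation near zero lag as percent change from own baseline; curves fitted for loss of cross-correlation area so actives lower synchrony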
Summary of the method: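 Extracellular recordings from cultured rat cortical neurons measure network synchrony as cross-correlation area; each well's post-compound value (0.03-40 uM, 40 min) is compared with its own 40 min baseline to give percent change.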

[9] = CCTE_Shafer_MEA_acute_cross_correlation_HWHM: CCTE's Neural Acute Assay for Cross Correlation at Half Width at Half Maximum, Shafer Lab (AID 2284026);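 note: percent change per well from pre-dose baseline in spike cross-correlogram half width; hits are a decrease in cross-correlogram half width relative to DMSO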
Summary of the method: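 Percent change in cross-correlogram half width at half maximum, narrower meaning more synchrony, was derived per well from paired 40-min recordings before and during exposure to 0.03-40 uM compound in rat cortical cultures at 37 C.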

[10] = CCTE_Shafer_MEA_acute_synchrony_index: CCTE's Neural Acute Assay for Synchrony, Shafer Lab (AID 2284027);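 note: network synchrony index of spontaneous spiking in primary rat cortical neurons on MEAs; fitted for loss of signal so actives lower synchrony relative to DMSO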
Summary of the method: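 The synchrony index is taken as percent change per well between a 40 min baseline and a 40 min recording with compound (0.03–40 uM), at 37C. Rat cortical cultures on multiwell MEAs at DIV 13 or 15, spike threshold 8× rms noise.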

Measured: AC50

CCCCCCC(CO)CCCC (stereo not given)
inactive: [3] | [5] | [7] | [8]
active: [1] 15 µM | [2] 4.14 µM | [4] 0.0509 µM | [6] 77.4 nM | [9] 4.38 µM | [10] 4.68 µM

CC1(C)CCC[C@]2(C)[C@H]3CCO[C@]3(C)CC[C@@H]12
inactive: all assays above

CCOC(=O)C(C#N)=C(c1ccccc1)c1ccccc1
inactive: all assays above

O=CN1CCOCC1
inactive: all assays above

O=C(Nc1ccc2c(O)c(N=Nc3ccc(N=Nc4ccc(S(=O)(=O)O)cc4)cc3)c(S(=O)(=O)O)cc2c1)c1ccccc1
active: [1] 15 µM | [2] 15 µM | [10] 15 µM
inactive: all other assays above

C=CC(C)(O)CCC=C(C)C (stereo not given)
active: [1] 15 µM | [7] 3 nM
inactive: all other assays above

Oc1c(Cl)cc(Cl)c(Cl)c1Cc1c(O)c(Cl)cc(Cl)c1Cl
active: [1] 0.122 µM | [2] 0.163 µM | [5] 153 nM | [6] 540 nM | [7] 454 nM | [8] 127 nM | [10] 0.203 µM
inactive: [3] | [4] | [9]

CC(CN=Cc1ccccc1O)N=Cc1ccccc1O (stereo not given)
active: [4] 15 µM | [9] 15 µM
inactive: all other assays above

COCCc1ccc(OCC(O)CNC(C)C)cc1 (stereo not given)
inactive: all assays above

CN(C)C(=S)SC(=S)N(C)C
active: [7] 3390 nM
inactive: all other assays above
